High-throughput results deposited in PubChem by several laboratories.
ATG4B inhibitor = ATG4B (human) cysteine protease inhibition; ATG4B cleavage of LC3-PLA2, NBD-HPC fluorescence, 1 h; inhibition, % at 8.33 µM; Q9Y4P1; AID 504462; actives 0.51% (n = 340,000); in the data active = inhibition above about 40%
Target sequence (Q9Y4P1 whole entry, looked up): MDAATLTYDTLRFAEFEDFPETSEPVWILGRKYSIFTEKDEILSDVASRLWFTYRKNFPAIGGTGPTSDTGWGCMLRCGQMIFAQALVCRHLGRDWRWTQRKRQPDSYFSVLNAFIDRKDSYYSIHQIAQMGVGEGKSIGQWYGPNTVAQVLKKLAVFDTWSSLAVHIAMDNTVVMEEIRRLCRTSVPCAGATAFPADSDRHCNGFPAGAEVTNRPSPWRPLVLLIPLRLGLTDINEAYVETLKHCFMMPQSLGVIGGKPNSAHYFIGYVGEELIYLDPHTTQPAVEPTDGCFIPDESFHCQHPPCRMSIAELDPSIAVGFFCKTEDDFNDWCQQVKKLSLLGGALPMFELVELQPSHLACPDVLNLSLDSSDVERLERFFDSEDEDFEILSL
SKKanGAS inh = inhibitors of SKKanGAS S. pyogenes growth in kanamycin (SK-promoter or general growth effect). BacTiter-Glo, 6 h. actives 1.3% (n = 300,000). inhibition, % at 7.5 µM;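 active = mean replicate score, as percent of positive control median, at least 50; inconclusive = mean below 50 but one replicate at or above 50; inactive = mean and every replicate below 50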;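 also: strain carries kanamycin resistance gene driven by streptokinase promoter and grows in 40 µg/ml kanamycin; loss of luminescence reflects streptokinase promoter inhibition or plain growth inhibition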
tim10-1 inh = growth inhibitors of tim10-1 mutant yeast; S. cerevisiae tim10-1 ts strain growth, BacTiter-Glo, 24 h; inhibition, % at 20 µM; actives 2.2% (n = 330,000);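 active = inhibition of at least 40%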;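 also: mutant grown at 25 °C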
PfHsp90 yeast 2 = growth inhibition of yeast expressing Plasmodium Hsp90. actives 0.32% (n = 310,000). S. cerevisiae expressing PfHsp90, BacTiter-Glo ATP, 48 h; yeast lacking PDR1 and PDR3 efflux regulators. AID 504621. inhibition, % at 9.4 µM;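 active = every replicate shows inhibition above about 80%, whatever the replicate mean, limit read from the data; inconclusive = mean inhibition reaches the set limit but some replicate falls short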
TIM10 inh = growth inhibitors of TIM10 yeast strain; S. cerevisiae TIM10 strain growth, BacTiter-Glo luminescence, 24 h; inhibition, % at 10 µM; actives 1.4% (n = 330,000); AID 463195;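 active = inhibition of 40% or more at the single tested concentration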;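 also: wild-type TIM10 isogenic control strain grown at permissive 25 °C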
tim23-1 inh = growth inhibitors of tim23-1 mutant yeast; S. cerevisiae tim23-1 growth, BacTiter-Glo luminescence, 24 h; inhibition, % at 20 µM; actives 1.3% (n = 330,000); AID 463212;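 active = growth inhibition of the mutant yeast at or above 50%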;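 also: temperature-sensitive mutant grown at 25 °C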
Each line names hits and unclear results; the compound was inactive in the other large screens. Compounds with a hit are over-represented: about 4.7% of the library has one in this group of screens.

Cc1ccc(OCC(=O)NCCN2CCCC2)cc1	none
O=C(Nc1cccnc1)c1cc(-c2ccccc2)on1	none
O=C(NNC(=S)NC(=O)c1ccco1)c1ccc(F)cc1	SKKanGAS inh 83
Cc1[nH]c(=O)[nH]c(=O)c1S(=O)(=O)Nc1ccc(F)cc1F	none
c1ccc(C(c2c[nH]c3ccccc23)c2c[nH]c3ccccc23)nc1	SKKanGAS inh 76
COc1ccccc1-n1c(SCC(N)=O)nc2c(c1=O)SCC2	none
CCCCOc1ccc(C(=O)NCC(=O)N2CCN(Cc3ccc4c(c3)OCO4)CC2)cc1	none (no result: PfHsp90 yeast 2)
N#Cc1ccc(Cl)cc1NC(=O)CSc1cccc[n+]1[O-]	none (no result: SKKanGAS inh)
CCCCCCN1N=C(C)C(C(=O)c2ccc(Cl)cc2)C1=O (stereo not given)	SKKanGAS inh 50
CN(C)c1ccc(/C=C/c2ccc3ccccc3n2)cc1	SKKanGAS inh 75 (no result: tim10-1 inh, TIM10 inh, tim23-1 inh)
COc1ccc(OC)c(CCNC(=O)CC2Oc3ccccc3NC2=O)c1 (stereo not given)	none
Cc1nn(Cc2ccccc2)c(C)c1NC(=O)CCCn1nc([N+](=O)[O-])c(Cl)c1C	none
O=C(CCS(=O)(=O)c1ccccc1)Nc1nc2cc3c(cc2s1)OCCO3	SKKanGAS inh 61
CC(C)(C)C(=O)NC(=S)NNC(=O)c1ccc(Cl)cc1Cl	SKKanGAS inh 73.3
CC(C)N1CCN(c2ccc(OCC3COC(Cn4cncn4)(c4ccc(Cl)cc4Cl)O3)cc2)CC1 (stereo not given)	PfHsp90 yeast 2 113 (no result: SKKanGAS inh, tim10-1 inh, TIM10 inh, tim23-1 inh)
Cc1ccc2ccc(C(Nc3ccccn3)c3ccccc3)c(O)c2n1 (stereo not given)	SKKanGAS inh 85
COc1ccc(C(=O)Nc2ccccc2-c2nnn(CC(=O)Nc3ccc4c(c3)OCCO4)n2)cc1	SKKanGAS inh 66
CCn1c(CNC(=O)COc2ccc(C(C)C)cc2)nnc1SCC(=O)Nc1ccccc1	none
Cc1occc1C(=O)N/N=C/c1c(O)ccc2ccccc12	SKKanGAS inh 94
CCOC(=O)Nc1ccc(OCc2nnc3c4ccccc4c(C)nn23)cc1	SKKanGAS inh 94 (no result: PfHsp90 yeast 2)
Cc1nn2c(CN(C(=O)COc3ccccc3)c3ccccc3)nnc2c2ccccc12	none
Cc1ccc(-c2nc(CS(=O)CC(=O)NCCN3CCCCCC3)c(C)o2)cc1 (stereo not given)	none
Cc1cccn2c(=O)c(C(=O)NC3CCCCC3C)c(O)nc12 (stereo not given)	none
O=C(Cn1ccc2cc(S(=O)(=O)N3CCCC3)ccc21)NCCc1ccccc1	none
CCOc1ccc(/C=N/Nc2cc(C)nc(N3CCOCC3)n2)cc1	none
Cc1ccc(C(=O)Nc2nnc(S(=O)(=O)N3CCN(c4ccc(F)cc4)CC3)s2)cc1	SKKanGAS inh 54
O=C(NNC1=C(C(=O)C(F)(F)F)CCC1)c1cccc(Cl)c1	SKKanGAS inh 96
COc1ccc(CNC(=O)N2CCN(c3cccc(C)c3C)CC2)cc1OC	none
O=C(Nc1ccc2c(c1)N(S(=O)(=O)c1cccs1)CCC2)c1c(F)cccc1Cl	SKKanGAS inh 51
Cc1sc2ncnc(N3CCC(C(=O)Nc4ccc(Cl)cc4Cl)CC3)c2c1C	SKKanGAS inh 50
O=C(N/N=C/c1cc([N+](=O)[O-])cc(Br)c1O)C12CC3CCC(CC(C3)C1)C2	SKKanGAS inh 51
CCOc1cccc(C(=O)NC(=S)Nc2cccnc2)c1	none
Cc1cc(C)c(-c2noc(C(=O)OC(C)(C)C)c2C(=O)OC(C)(C)C)c(C)c1	SKKanGAS inh 72
CCOC(=O)C1=C(c2ccccc2)N=c2s/c(=C\c3cccc(O)c3)c(=O)n2C1c1cccs1 (stereo not given)	SKKanGAS inh 54.0 (no result: PfHsp90 yeast 2)
Cc1cc(N2CCC(C)CC2)nc(-n2nc(C)cc2C)n1	SKKanGAS inh 95.4
Cc1cccc(Oc2ccc(NS(=O)(=O)c3ccc(C)c(C(=O)O)c3)cc2)c1	none (no result: SKKanGAS inh)
Cc1ccc(OCC(=O)NCCC2=CCCCC2)cc1	none
Cc1cc(C)n(Cc2ccc(C(=O)NCc3ccco3)o2)n1	none
Cc1ccc(/C=C2\SC(=S)N(/N=C/c3cc([N+](=O)[O-])ccc3O)C2=O)o1	ATG4B inhibitor 46.6
COc1ccc(S(=O)(=O)NC(C)C)cc1-n1cnnn1	none
C=CCn1c(N)c(C(=O)OCCC)c2nc3ccccc3nc21	none
O=C(Nc1ccc(F)cc1)Nc1cc(OCC(F)(F)F)cc(OCC(F)(F)F)c1	SKKanGAS inh 77.9
COc1ccc(-c2nnc(SCC(=O)c3ccc(C)o3)o2)cc1	none (no result: tim10-1 inh, TIM10 inh, tim23-1 inh)
Cc1ccc(-c2nc3cccnc3s2)cc1NS(=O)(=O)c1ccc2c(c1)OCCO2	PfHsp90 yeast 2 89
CC(=O)N1CCN(Cc2nc3cc(NC(=O)C4CCCCC4)ccc3n2C)CC1	none (no result: PfHsp90 yeast 2)
O=[N+]([O-])c1ccccc1NCCNc1ncc(C(F)(F)F)cc1Cl	SKKanGAS inh 52
COc1ccc(-c2noc(N3CCC(C(=O)Nc4ccc(F)cc4)CC3)n2)cc1	none
O=C(NN1C(=O)c2ccccc2NC1c1ccccc1OCc1ccccc1)c1ccncc1 (stereo not given)	none
NS(=O)(=O)c1ccc(CCNC(=O)NC23CC4CC(CC(C4)C2)C3)cc1	none
COc1ccc(C2c3ccsc3CCN2C(=O)C(C)(C)C)cc1 (stereo not given)	SKKanGAS inh 50.3
Cc1ccc(Cl)cc1NC(=O)COC(=O)C1CCCC1	none
O=C(NCCc1ccco1)C(=O)NCC1OCCCN1S(=O)(=O)c1ccc(Cl)cc1 (stereo not given)	none
C/C(=C\C(=O)OCCCCCCCCC(=O)O)C[C@@H]1OC[C@H](C[C@@H]2O[C@H]2[C@@H](C)[C@H](C)O)[C@@H](O)[C@H]1O	SKKanGAS inh 103.5
O=C(c1ccc(F)cc1)N1CCN(S(=O)(=O)c2ccc(Br)cc2)CC1	none
Nc1ncc2c(n1)-c1cc(Cl)ccc1SC2	none
CCN(CC)c1ccc(CNc2ccc3c(c2)ncn3C(C)(C)C)cc1	none
O=C(O)c1ccc(NC(=S)NC(=O)c2cccc(COc3ccccc3)c2)cc1	SKKanGAS inh 58.1
CC(=O)Nc1ccc(/C(C)=N/NC(=O)c2ccc(COc3ccccc3Cl)o2)cc1	none
